Where “and” joins values, the source holds several entries; their conditions need not be identical. Equal values may be shown once. This is part of a sample that, as a whole, favours compounds with a hit. Of some 83,000 tested, about 20% had one in any assay.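 Compound tested at a single concentration for 48 hours in 96-well plates; a percent growth value below 10 was scored as active.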 Calls of active or inactive are those of the source.

This assay has as its system HL-60(TB) leukemia. Briefly: NCI-60 one-dose screen, 48 h (100 = growth as untreated, 0 = no growth, -100 = all killed). The following applies: 10 µM unless noted.
With `Nc1c(C(=O)Nc2ccccc2C(F)(F)F)sc2nc3c(cc12)CCC3`, the growth was 86.8% (inactive).
Then `Cc1ccccc1Cn1cnc2ccc(-c3cc(NC(=O)c4ccc(NC5CCN(C)CC5)cc4)n[nH]3)cc21`, with 79.4% (inactive); and `Cc1cc(N=Nc2ccc(-c3ccc(N=Nc4ccc(O)c(C(=O)O)c4)cc3)cc2)c(N)c(N=Nc2ccc(C(=O)O)cc2)c1N`, with 81% (inactive); and `CNC(=O)c1cccc(-c2ccc3c(N4CCOC[C@@H]4C)nc(N4CCOC[C@@H]4C)nc3n2)c1`, with 28.2% (inactive) and 7.66% (active).
Take `Cc1c(N)ccc(-c2ccc(N)c(C)c2S(=O)(=O)O)c1S(=O)(=O)O`: the growth was 94.7% (inactive).
In the case of `Cc1c(O)ccc(SC#N)c1C` it was 101% (inactive).
Turning to `O=C(Nc1nc2c(s1)CCc1c-2c(Br)n(Cc2ccccc2)c1Br)c1ccccc1`, the growth was 84.3% (inactive).
In the case of `Nc1ncnc2c1ccn2-c1cccc(NC(=O)c2cccc(C(F)(F)F)c2)c1` it was 104% (inactive); in that of `Cc1c2c(cc[n+]1Cc1ccc(F)cc1)c1ccc(OCc3cccc(F)c3)cc1n2Cc1cccc(F)c1`, -49.3% (active); in that of `C#CC[C@@H]1C[C@]2(C)[C@H]3CC[C@@H]4[C@H]5C(C(=C)C)CC[C@]5(C(=O)NCCCN5CCN(CCCN)CC5)CC[C@@]4(C)[C@]3(C)CC[C@H]2C(C)(C)[C@H]1OC(C)=O` (stereo partly specified), -51.6% (active).
On to `COc1cc([C@@H]2c3cc4c(cc3[C@H](O)[C@H]3COC(=O)[C@@H]23)OCO4)cc(OC)c1OC`, for which the growth was -34.9% (active) and -61% (active).
